Activity calls are given as the source filed them. How the source made its calls: active means hit-call score of the fitted dose curve at least 0.9, where 1 is the maximum; inactive means score below 0.9.
Experiment: BSK_SAg_PBMCCytotoxicity: PBMC Cytotoxicity Assessment in the BioMAP Diversity Plus: SAg Assay (AID 2283093);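 further: fitted both ways against DMSO so a hit may be loss or gain of signal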
Details: primary human HUVEC with PBMC
Method: BSK_SAg is a cell-based, multiplexed-readout assay that uses umbilical vein endothelium and peripheral blood mononuclear cells, a human vascular primary cell co-culture, with measurements taken at 24 hours after chemical dosing in a 96-well plate.BSK_SAg_PBMCCytotoxicity is an assay component measured in the BSK_SAg assay. It measures Alamar blue related to cell death using Alamar Blue Reduction technology.Data from the assay component BSK_SAg_PBMCCytotoxicity was analyzed into 1 assay endpoint. This assay endpoint, BSK_SAg_PBMCCytotoxicity, was analyzed with bidirectional fitting relative to DMSO as the negative control and baseline of activity. Using a type of viability reporter, gain or loss-of-signal activity can be used to understand changes in the viability. Furthermore, this assay endpoint can be referred to as a secondary readout, because this assay has produced multiple assay endpoints where this one serves a viability function. To generalize the intended target to other relatable targets, this assay endpoint is annotated to the cell cycle intended target family, where the subfamily is cytotoxicity.
The levels of cell surface (or secreted, indicated by the prefix "s") biomarker endpoints were measured by ELISA. Overt cytotoxicity to cells in confluent adherent cultures (all systems other than the BT system) was assessed by measuring total protein levels using sulforhodamine B (SRB) staining in parallel cultures at the time of biomarker measurements, indicated as SRB endpoints. For proliferation assays for adherent cell types, individual cell types are cultured at sub-confluence and relative cell numbers quantified by SRB staining at time points optimized for each system (48 h: 3C and CASM3C systems; 72 h: BT and HDF3CGF systems; 96 h: SAg system). SRB was performed by staining cells with 0.1% SRB after fixation with 10% TCA and reading wells at 560 nm.Viability and proliferation of PBMC (T cells) was quantified by Alamar Blue reduction for the SAg and BT systems. For PBMC viability (referred to as PBMC Cytotoxicity within the assay endpoint names), cells were plated (75,000/well in a 96-well plate) and then chemical samples added for 1 h before addition of activators, SEB and TSST-1 (20 ng/mL final concentration each). Cells were incubated for 90 h. Then, Alamar Blue (20 uL/well) (Invitrogen, Cat DAL1100) was added for 6 h, and the plates were read with a fluorescence microplate reader at 546/580 nm (excitation/emission). For PBMC proliferation, cells were plated and activated as above but incubated for only 16 h prior to addition of Alamar Blue. Plates were read after 6 h.
With `CCCCN(CCCC)C(=S)[S-].CCCCN(CCCC)C(=S)[S-].[Ni+2]` the outcome was “inactive”. For `CCOP(=O)(OCC)OC(=CCl)c1ccc(Cl)cc1Cl`, the outcome was “inactive”. For `CCOP(=S)(OCC)OP(=S)(OCC)OCC`, the AC50 was 25.3 µM (active). With `CCC(C)(C#N)N=NC(C)(C#N)CC` (stereo not given) the outcome was “inactive”. For `CCCCCCCCCCCCN(C)C`, the outcome was “inactive”. In the case of `CCCCOC(=O)COC(=O)c1ccccc1C(=O)OCCCC`, the outcome is reported as “inactive”. With `Cc1ccc(OP(=O)(Oc2ccc(C)cc2C)Oc2ccc(C)cc2C)c(C)c1` the AC50 was 20 µM (active). For `O=C(O)C1(c2ccc3c(c2)OC[C@H](Cc2ccc(-c4ccccc4)cc2)[C@H]3O)CCCC1`, the outcome was “inactive”. In the case of `O=[N+]([O-])c1cccc2ccccc12`, the outcome is reported as “inactive”. In the case of `OC(Cc1ccccc1Cl)(Cn1cncn1)C1(Cl)CC1` (stereo not given), the outcome is reported as “inactive”. For `CC(C)N(C(=O)CCl)c1ccccc1`, the AC50 was 16.7 µM (active). In the case of `CC1(C)[C@H](C(=O)O[C@H](C#N)c2cccc(Oc3ccccc3)c2)[C@@H]1/C=C(\Cl)C(F)(F)F`, the outcome is reported as “inactive”. For `OC(Cc1ccccc1Cl)(Cn1[nH]cnc1=S)C1(Cl)CC1` (stereo not given), the outcome was “inactive”. In the case of `CCOC(=O)CC(=O)CCl`, the AC50 is reported as 9.62 µM (active). For `Cc1ccc2nc3sc(=O)sc3nc2c1`, the outcome was “inactive”. For `CCOC(=O)C(SP(=S)(OC)OC)c1ccccc1` (stereo not given), the outcome was “inactive”. For `Oc1cccc(-c2ccccc2)c1`, the AC50 was 32.1 µM (active). In the case of `O=C(Cc1ccccc1)OCCc1ccccc1`, the outcome is reported as “inactive”. In the case of `CC(C)(C)c1ccccc1O`, the outcome is reported as “inactive”. In the case of `O=S(=O)(C(Cl)(Cl)Cl)C(Cl)(Cl)Cl`, the AC50 is reported as 2.3 µM (active). With `C=CC(Cl)CCl` (stereo not given) the outcome was “inactive”. With `N#Cc1cccnc1` the outcome was “inactive”. With `CC(C=O)Cc1ccc2c(c1)OCO2` (stereo not given) the outcome was “inactive”. For `CC(C)=CC1C(C(=O)OCc2cccc(Oc3ccccc3)c2)C1(C)C` (stereo not given), the outcome was “inactive”. For `O=C1C=CC(=O)c2ccccc21`, the AC50 was 0.102 µM (active). In the case of `c1ccc(-c2cccc(-c3ccccc3)c2)cc1`, the AC50 is reported as 20 µM (active). With `C[C@]12CC[C@@H](O)C[C@@H]1CC[C@@H]1[C@@H]2CC[C@]2(C)C(=O)CC[C@@H]12` the outcome was “inactive”. For `O=[N+]([O-])c1ccc(Nc2ccccc2)cc1`, the outcome was “inactive”. For `Oc1cc(Cl)c(Cl)cc1Cl`, the outcome was “inactive”. In the case of `Cc1cccc(OP(=O)(Oc2cccc(C)c2)Oc2cccc(C)c2)c1`, the outcome is reported as “inactive”. In the case of `OCCCCO`, the outcome is reported as “inactive”. In the case of `c1ccc2sc(SNC3CCCCC3)nc2c1`, the AC50 is reported as 27 µM (active). For `O=S(=O)(c1ccc(Cl)cc1)c1cc(Cl)c(Cl)cc1Cl`, the outcome was “inactive”. With `Cc1cc(Cl)ccc1OC(C)C(=O)O` (stereo not given) the outcome was “inactive”. With `CC(C)(COCC1CO1)COCC1CO1` (stereo not given) the outcome was “inactive”. For `NC(=O)CCl`, the outcome was “inactive”. In the case of `Cc1cc(C(C)(C)c2ccc(O)c(C)c2)ccc1O`, the AC50 is reported as 15.7 µM (active). For `COCC(=O)N(c1c(C)cccc1C)[C@H](C)C(=O)OC`, the outcome was “inactive”. With `N#CCCC(Br)(C#N)CBr` (stereo not given) the AC50 was 2.52 µM (active). For `Oc1ccc(Cc2ccc(O)cc2)cc1`, the outcome was “inactive”.
